Inconclusive results are not listed. Calls of active or inactive are those of the source. Unless noted, calls come from the whole dose curve; as a rule, active = well fitted curve in the direction sought with a large enough effect in the repeat runs; inconclusive = weak or mixed curves; inactive = no such curve, though single readings can be large; an effect the other way counts as inactive or inconclusive.
Legend:
[1] = qHTS assay to identify small molecule antagonists of the vitamin D receptor (VDR) signaling pathway - cell viability counter screen (AID 743225); note: nearly all actives have a fitted effect of over 50% in size
Method in brief: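 Cytotoxicity counter screen read by CellTiter-Glo luminescence (30 min, room temperature) in the same wells as the VDR-bla antagonist readout. HEK 293T VDR-UAS-bla cells had 16 h at 37C with compound and 3 nM (final) 1-alpha,25-dihydroxyvitamin D3, then 2 h with FRET substrate.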

[2] = qHTS assay to identify small molecule agonists of the NFkB signaling pathway - cell viability counter screen (AID 1159515; calls by dose curve; note: series mostly up to about 61 µM; nearly all actives have a fitted effect of over 55% in size)
Method in brief: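 NFkB-bla ME-180 cells, 2,000/well, were plated overnight at 37 C, 5% CO2, then exposed to compounds in DMSO for 5 hr. After the bla FRET read, CellTiter-Glo was added to the same wells; luminescence was read after 30 min at room temperature.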

[3] = qHTS assay to identify small molecule agonists of the endoplasmic reticulum stress response signaling pathway (AID 1159516; active = well fitted activation curve with a large enough effect in the signal ratio in the repeat runs, not every such curve was filed as active; the % refers to the signal ratio)
Method in brief: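 CellSensor ESRE-bla HeLa cells, carrying a beta-lactamase reporter driven by the ER stress response element, were plated overnight and exposed to compounds for 5 hr at 37 C. Reporter activity was read as FRET substrate fluorescence after 2 hr at room temperature.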

[4] = qHTS assay to identify small molecule agonists of the endoplasmic reticulum stress response signaling pathway - cell viability counter screen (AID 1159517; calls by dose curve; note: series mostly up to about 61 µM; nearly all actives have a fitted effect of over 50% in size)
Method in brief: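 ESRE-bla HeLa cells, 1,500 per well, seeded overnight then treated with compounds for 5 hr at 37 C. After the beta-lactamase read, viability in the same wells is measured by CellTiter-Glo luminescence after 30 min at room temperature.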

[5] = qHTS assay to identify small molecule antagonists of the retinoid-related orphan receptor gamma (ROR-gamma) signaling pathway - cell viability counter screen (AID 1159520); note: nearly all actives have a fitted effect of over 50% in size
Method in brief: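 Tet-on ROR gamma CHO cells were given compounds for 2 hr, then doxycycline hyclate at 1 uM final, and incubated 16 hr at 37 C. Viability was measured as ATP content by CellTiter-Glo luminescence.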

[6] = qHTS assay to identify small molecule agonists of the AP-1 signaling pathway - cell viability counter screen (AID 1159525; calls by dose curve; note: nearly all actives have a fitted effect of over 55% in size)
Method in brief: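 AP-1-bla ME-180 cells in Opti-MEM with 0.5% dialyzed FBS, compound exposure 5 h at 37 C in 15-point titration. Viability read in the same wells as ATP content by CellTiter-Glo luminescence, normalised to tetra-n-octylammonium bromide and DMSO controls.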

[7] = qHTS assay to identify small molecule agonists of the AP-1 signaling pathway (AID 1159526; calls by dose curve)
[8] = target: Retinoic acid receptor RXR-alpha (Homo sapiens) (UniProt P19793); assay: qHTS assay to identify small molecule agonists of the RXR signaling pathway (AID 1159527; calls by dose curve; note: nearly all actives have a fitted effect of over 35% in size)
Method in brief: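 Agonist-mode beta-lactamase reporter assay: HEK 293T RXR-alpha-UAS-bla cells treated 16 hr at 37 C with compounds, 9-cis retinoic acid as positive control. LiveBLAzer FRET substrate, 405 nm excitation, 460/530 nm emission.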

[9] = qHTS assay to identify small molecule agonists of the RXR signaling pathway - cell viability counter screen (AID 1159529); note: series mostly up to about 77 µM; nearly all actives have a fitted effect of over 50% in size
Method in brief: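 CellTiter-Glo luminescence gave viability in the wells also read for beta-lactamase. Cells (RXR-alpha-UAS-bla HEK 293T, 2% charcoal-stripped FBS medium) had 5 hr plating, then 16 hr compound exposure at 37 C; tetraoctyl ammonium bromide served as positive control.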

[10] = qHTS assay to identify small molecule antagonists of the retinoid acid receptor (RAR) signaling pathway - cell viability counter screen (AID 1159551); note: nearly all actives have a fitted effect of over 35% in size
Method in brief: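 C3RL4 cells were seeded overnight at 37 C, then treated with compounds plus 1 uM (final) retinol for 6 h at 37 C. Viability was read as ATP by CellTiter-Glo luminescence after 30 min at room temperature.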

[11] = qHTS assay to identify small molecule antagonists of the retinoic acid receptor (RAR) signaling pathway (AID 1159552; note: nearly all actives have a fitted effect of over 50% in size)
Method in brief: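 Luminescent RARE reporter read-out in C3RL4 cells: 6 hr co-treatment at 37 C of test compounds with retinol at 1 uM final. Cells plated overnight beforehand; luciferase reagent incubated 30 min at room temperature before reading.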

[12] = qHTS assay to identify small molecule agonists of the retinoic acid receptor (RAR) signaling pathway (AID 1159553)
Method in brief: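 C3RL4 cells carrying a RARE luciferase reporter were plated overnight at 37 C, then exposed to compounds in DMSO for 6 hr at 37 C and 5% CO2. Luminescence was read 30 min after luciferase reagent addition at room temperature.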

[13] = qHTS assay to identify small molecule antagonists of the estrogen related receptor (ERR) signaling pathway from Tox21 library - cell viability counter screen (AID 1224834); note: nearly all actives have a fitted effect of over 30% in size
Method in brief: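 ERR reporter cells were plated 6 h before compound addition, then exposed to test compounds in DMSO for 17.5 h at 37 C. Viability was read as CellTiter-Fluor fluorescence after a 30-minute incubation at 37 C.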

Measured: Potency

Sequence of Retinoic acid receptor RXR-alpha (Homo sapiens) (P19793 whole entry, looked up): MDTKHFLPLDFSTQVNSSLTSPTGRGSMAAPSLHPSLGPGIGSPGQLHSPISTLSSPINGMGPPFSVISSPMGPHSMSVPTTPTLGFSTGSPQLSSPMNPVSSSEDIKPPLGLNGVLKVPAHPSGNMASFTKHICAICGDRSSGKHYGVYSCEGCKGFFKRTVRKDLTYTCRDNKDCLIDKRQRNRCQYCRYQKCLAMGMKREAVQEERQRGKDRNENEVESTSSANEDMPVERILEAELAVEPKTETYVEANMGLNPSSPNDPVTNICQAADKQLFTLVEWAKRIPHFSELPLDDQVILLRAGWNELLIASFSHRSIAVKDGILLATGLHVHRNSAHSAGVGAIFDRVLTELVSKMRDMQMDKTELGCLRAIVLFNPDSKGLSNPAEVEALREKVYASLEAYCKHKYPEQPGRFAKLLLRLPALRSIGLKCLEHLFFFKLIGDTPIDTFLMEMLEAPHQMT

CCCCOC(=O)CCCCCCCC(=O)OCCCC
inactive: all assays above

O=C1C(O)=C(O)C(=O)C(O)=C1O
inactive: all assays above

O=C(O)c1ccccc1Cl
inactive: all assays above

Cc1cc(C(=O)O)ccc1[N+](=O)[O-]
inactive: all assays above

COc1ccc(C)cc1[N+](=O)[O-]
inactive: all assays above

CCC(C)O (stereo unspecified)
inactive: all assays above

CCNc1cc(O)ccc1C
inactive: all assays above

CCOCC(O)COc1ccc(NC(=O)CC[S+](C)C)cc1 (stereo unspecified)
inactive: all assays above

CCCCCCCCCCCC(=O)OC[C@@H](O)[C@H]1OC[C@H](OCCO)[C@H]1OCCO
not listed: [1]
inactive: all other assays above
